Sampled rows, rich in hits. Any-hit rate of the full collection: about 18%.
CtBP-E1A inh – qHTS Assay for Inhibitors of the CtBP/E1A Interaction | CtBP / adenovirus E1A interaction (AlphaScreen) | 0.49% of 340,000 active | activity change, % (no concentration beside the values) | AlphaScreen GST-E1A/His-CtBP binding, 1536-well; stronger effect = lower value; in the data active = activity change below about -65%; inconclusive = mostly about -30% to -63%
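Homogeneous bead-based format: GST-tagged E1A captured on glutathione donor beads, His-tagged CtBP on nickel acceptor beads; compounds precede bead addition by 2 h at 37 °C.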
IL1B secr inh – qHTS for Inhibitors of Inflammasome Signaling: IL-1-beta AlphaLISA Primary Screen; THP-1 LPS/ATP IL-1B secretion, AlphaLISA, 16 h; stronger effect = lower value; activity change, % at 57.5 µM; 4.7% of 360,000 active; in the data active = activity change below about -50%; inconclusive = mostly about -30% to -49%
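Secreted IL-1B measured by AlphaLISA bead assay after 16 h compound exposure of THP-1 cells; compounds (final up to 57.5 uM) added 1 h before LPS (250 ng/mL) and ATP (1.25 mM) stimulation; lower signal means less secretion.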
Six1-Eya2 inh – qHTS Assay for Inhibitors of the Six1/Eya2 Interaction | Homeobox protein SIX1 (Homo sapiens) + Protein phosphatase EYA2 (Homo sapiens), … | AlphaScreen GST-Six1/His-Eya2 binding, biochemical; stronger effect = lower value | activity change, % (no concentration beside the values) | 0.56% of 360,000 active; in the data active = activity change below about -65%; inconclusive = mostly about -30% to -63%
Target sequence (O00167 whole entry, looked up): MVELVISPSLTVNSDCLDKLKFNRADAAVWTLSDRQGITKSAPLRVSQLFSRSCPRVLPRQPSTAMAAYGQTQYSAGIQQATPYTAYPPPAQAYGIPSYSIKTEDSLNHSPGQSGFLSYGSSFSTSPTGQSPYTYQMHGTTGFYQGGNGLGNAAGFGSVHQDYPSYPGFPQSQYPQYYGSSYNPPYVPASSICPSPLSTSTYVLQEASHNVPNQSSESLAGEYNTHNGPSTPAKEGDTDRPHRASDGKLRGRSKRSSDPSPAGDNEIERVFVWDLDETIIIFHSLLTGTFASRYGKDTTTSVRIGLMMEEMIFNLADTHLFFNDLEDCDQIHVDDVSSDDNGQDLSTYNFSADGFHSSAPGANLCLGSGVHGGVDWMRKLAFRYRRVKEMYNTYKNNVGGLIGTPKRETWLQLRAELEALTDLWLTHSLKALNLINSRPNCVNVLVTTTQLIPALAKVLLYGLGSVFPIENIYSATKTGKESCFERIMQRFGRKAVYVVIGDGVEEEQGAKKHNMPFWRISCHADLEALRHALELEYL
Target sequence (Q15475 whole entry, looked up): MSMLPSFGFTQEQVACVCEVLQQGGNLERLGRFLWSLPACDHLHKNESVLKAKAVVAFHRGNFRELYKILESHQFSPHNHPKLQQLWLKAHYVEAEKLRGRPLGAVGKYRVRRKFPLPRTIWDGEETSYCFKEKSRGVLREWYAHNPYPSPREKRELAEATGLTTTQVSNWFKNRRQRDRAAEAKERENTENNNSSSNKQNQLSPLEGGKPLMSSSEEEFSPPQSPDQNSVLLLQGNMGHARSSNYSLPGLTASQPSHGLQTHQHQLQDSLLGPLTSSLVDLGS
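GST-Six1 + His-Eya2 (5X stock: 250/500 nM); Tris pH 8.0, 300 mM NaCl, 0.05% BSA, 0.02% Tween 20; GSH donor/Ni acceptor beads; 1 h 37 °C dark; AlphaScreen readout.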
DT40 TDP1 CPT – qHTS for Inhibitors of human tyrosyl-DNA phosphodiesterase 1 (TDP1): qHTS in cells in presence of CPT. chicken DT40 Tdp1-/-;hTDP1 cells + 20 nM CPT, ATP luminescence, 48 h. 12% of 420,000 active. Potency, µM (series often up to 46.2 µM), actives largely listed as inhibitors. AID 686979, 2013; also: nearly all actives have a fitted effect of over 55% in size
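Chicken DT40 Tdp1-/- cells complemented with human TDP1, 400 cells/well, exposed to compounds plus 20 nM camptothecin for at least 48 h at 37 C; viability read as ATP content by CellTiter-Glo luminescence.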
TDP1 inh – qHTS Assay for Inhibitors of Tyrosyl-DNA Phosphodiesterase (TDP1) | Tyrosyl-DNA phosphodiesterase 1 (Homo sapiens), Q9NUW8 | recombinant TDP1, AlphaScreen DNA substrate cleavage | Potency, µM (series often up to 130 µM), most hits filed as inhibitors | 0.28% of 350,000 active; also: nearly all actives have a fitted effect of over 40% in size
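Compounds were preincubated with Tdp1 (1 nM final) for 15 min at room temperature before substrate (15 nM final) started a 5 min reaction; beads (10 ug/ml final) were then added for 10 min before AlphaScreen detection.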
DT40 TDP1 no CPT – qHTS for Inhibitors of human tyrosyl-DNA phosphodiesterase 1 (TDP1): qHTS in cells in absence of CPT; 15% of 420,000 active; AID 686978, 2013; DT40 Tdp1-/- hTDP1 cells, no CPT, ATP luminescence, 48 h; Potency, µM (series often up to 46.2 µM), most hits filed as inhibitors; also: nearly all actives have a fitted effect of over 55% in size
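Chicken DT40 Tdp1-/- cells complemented with human TDP1, screened without camptothecin (DMSO vehicle only), 400 cells/well. Compounds pin-transferred, cells incubated at 37 °C for at least 48 hr. Growth read as ATP-dependent luminescence (CellTiter-Glo, 30 min at RT).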
Hits are given with their value; - = inactive; ? = inconclusive; . = not tested or not shown; [ ] = dose if it differs, or a comment. Unless noted, calls follow the shape of the dose curve; as a rule, active = well fitted curve in the direction sought with a large enough effect; inconclusive = small, poorly fitted or top-dose-only effect, or another doubt; inactive = no such curve, though single readings can be large; an effect the other way counts as inactive or inconclusive.

SMILES	CtBP-E1A inh	IL1B secr inh	Six1-Eya2 inh	DT40 TDP1 CPT	TDP1 inh	DT40 TDP1 no CPT
C1=Cc2ccccc2/C1=C\c1cc2c3c(c1)CCCN3CCC2	.	.	.	1.1µM	.	5µM
CSCCC(NC(=O)c1ccc([N+](=O)[O-])cc1Cl)C(=O)OCC(=O)NCCCc1ccccc1 (stereo not given)	-	-	-	-	-	?
O=C(NCCc1ccc(Cl)cc1)c1ccc2c(c1)N(Cc1ccccc1)C(=O)CS2	.	.	.	16µM	-	18µM
COc1ccc(-c2c(C#Cc3ccsc3)c3cc(Br)ccc3n2C)cc1	.	-	-	?	-	21µM
COc1ccc(N(C(=O)c2cc3ccccc3oc2=O)C2C=CS(=O)(=O)C2)cc1 (stereo not given)	-	?	-	-	-	-
COc1ccc(-c2cc(C(=O)Nc3ccc(Cl)cc3Cl)c3ccccc3n2)cc1OC	-	-	-	?	-	?
NC(=O)COC(=O)CCSc1ccc(Cl)cc1	-	-	-	-	-	-
O=C1CN(C(=O)/C=C/c2cccc(Cl)c2)c2ccccc2N1	-	-	-	-	-	-
CCc1cccc(N=c2c([N+](=O)[O-])nn(-c3ccc4c(c3)OCCO4)n2O)c1	-	-	?	1.84µM	-	3.26µM
COc1ccccc1OCCn1c(C(C)Oc2ccccc2)nc2ccccc21 (stereo not given)	.	.	.	25.9µM	-	?
COc1ccc(NS(=O)(=O)c2ccc(C)c(C(=O)N3CCC3)c2)cc1	-	-	-	?	-	-
COc1ccc(C(C[N+](=O)[O-])c2c(-c3ccccc3)cc3ccccn23)cc1 (stereo not given)	-	-	-	23µM	-	18µM
COc1cc(/C=C(\C#N)C(=O)N2CCc3ccccc32)ccc1O	-	-	-	?	-	-
CCCNC(=O)C1(C)CCCN(Cc2ccccc2Cl)C1 (stereo not given)	-	-	-	?	.	?
CC1=C(C(=O)Nc2cccnc2)C(c2ccc(Cl)cc2)n2nc(-c3ccccc3)nc2N1 (stereo not given)	.	.	.	16.4µM	-	?
COc1cc(NC(=O)CCN2CCN(c3ccccc3F)CC2)cc(OC)c1	-	?	-	29µM	-	-
Cn1nc(C(C)(C)C)cc1NC(=O)C1(C)CCN1C(=O)CCc1ccccc1 (stereo not given)	-	-	-	?	.	?
O=c1oc2ccccc2c2c1ncn2CCN1CCOCC1	-	-	-	?	-	?
C=C(C)CC1N(c2cccc(OC)c2)C(=O)[C@@H]2C(C(=O)O)[C@H]3C=C[C@@]12O3 (stereo not given in full)	-	-	-	-	-	-
COc1cc(CNc2ncnc3c2ncn3[C@H]2CN(Cc3cccc(C(F)(F)F)c3)C[C@@H](COC(C)=O)O2)cc(OC)c1OC	-	-	-	?	.	?
COc1ccccc1CNc1nc(Nc2cccc(-c3cnco3)c2)c2sccc2n1	-	.	-	18µM	.	21µM
O=C1CC(N2CCC(O)(c3ccc(Br)cc3)CC2)C(=O)N1c1ccc(Cl)cc1 (stereo not given)	-	-	-	?	-	25.9µM
O=C(Nc1ccncc1)c1ccc(NS(=O)(=O)c2ccc3[nH]c(=O)[nH]c3c2)cc1	-	-	-	-	-	-
O=C(Nc1ccccc1C(F)(F)F)N1CC=C(c2c[nH]c3ccccc23)CC1	.	.	.	21µM	-	26µM
CCOc1ccccc1NC(=O)CCNC(=O)c1ccco1	-	-	-	-	-[0.0935 µM]	-
SMILES	CtBP-E1A inh	IL1B secr inh	Six1-Eya2 inh	DT40 TDP1 CPT	TDP1 inh	DT40 TDP1 no CPT
Cc1ccc(C(=O)NN2CCOCC2)cc1[N+](=O)[O-]	-	-	-	-	-	-
O=C1c2ccccc2C(=O)N1Cc1cnc(N2CCN(c3ccccc3)CC2)s1	-	-	-	8.2µM	-	12µM
Cc1ccc(C)c(Nc2nn3c(=O)c4ccc(C(=O)NCCc5ccccc5)cc4nc3s2)c1	.	.	.	3.7µM	-	8.2µM
CN1CCN(CCOC2Cc3ccccc3Sc3ccc(Cl)cc32)CC1 (stereo not given)	-	-71	-	?	-	21µM
COc1ccc2nc(SCC(=O)Nc3ccc(S(=O)(=O)N4CCCC4)cc3)c(C#N)cc2c1	-	-	-	9.2µM	-	?
COc1ccc(NC(=O)CN2CCN(CC(=O)Nc3ccccc3Cl)CC2)c(OC)c1	-	-	-	18µM	-	18µM
Cc1ccc(N2CCN(S(=O)(=O)c3ccc4oc(=O)ccc4c3)CC2)c(C)c1	-	-	-	16µM	-[0.0935 µM]	?
Nn1c(SCC(=O)N2CCCC2)nnc1C1CCCCC1	-	-	-	-	.	-
Cc1ccc(COc2ccc(/C=N/O)cc2)cc1	-	-	-	-	-	?
COc1cc2c(cc1OC)C(C)N(CC(=O)Nc1ccc(C)c(S(=O)(=O)N3CCOCC3)c1)CC2 (stereo not given)	.	-	-	?	-	16µM
COc1ccccc1NC(=O)CSc1ccc2nnc(-c3cccnc3)n2n1	-76.9	-	-70.2	-	-	-
COc1cc(OC)cc(C(=O)Nc2ccccc2S(=O)(=O)N2CCCC2OC(C)=O)c1 (stereo not given)	-	-	-	?	.	?
COc1ccc(NC(=O)c2cc(-c3ccccc3Cl)on2)cc1OC	-	-	-	-	.	-
Cc1ccc([N+](=O)[O-])cc1NC(=O)Nc1ccc(S(N)(=O)=O)cc1	.	-	-	-	-	-
O=C(CC1C[C@H](C(=O)N2CCOCC2)[C@@]2(CCC3CCCC3)c3[nH]c4ccccc4c3CCN2C1=O)NCC12CC3CC(CC(C3)C1)C2 (stereo not given in full)	-	?	-	16µM	-	16µM
COc1ccccc1NC(=O)CN1CCN(CC(=O)Nc2ccc(F)cc2)CC1	-	-	-	-	-	?
CCCN1C(=O)c2ccccc2NC1c1ccc(OC)c(COc2cccc(C)c2C)c1 (stereo not given)	.	.	.	?	-	16µM
CCC(CC)C(=O)Nc1nnc(SCC(=O)NC(C)(C)C)s1	.	-	-	-	-	-
CCN(C(=O)c1cc2c(=O)n(CC)c3ccccc3c2s1)c1cccc(C(F)(F)F)c1	.	.	.	9.2µM	-	9.2µM
COc1ccc(NC(=O)CC2Nc3ccccc3NC2=O)cc1 (stereo not given)	.	.	.	?	-[2.28 µM]	23.1µM
CN1C(=S)SC(C)(C)C1(C)NO (stereo not given)	-	-	-	?	-	?

Assay outcomes (PubChem BioAssay)
